# Screening data deposited in PubChem by several laboratories.
# Only some compounds are listed: those with a hit (about 2% of all), similar ones and a draw of the others.
# ARNT TACC3 PPI – ARNT/TACC3 interaction disruption; AID 623870; 390,000 tested, 0.66% active; Q9Y6A5; inhibition, % at 9.99 µM; AlphaScreen His-ARNT PAS-B/GST-TACC3 binding, luminescence; TACC3 fragment carries E629A point mutation;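 active = mean inhibition of replicates at least 50% and at least half of replicates each reaching 50%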;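 note: 0% = complete ARNT plus TACC3 wells and 100% = ARNT alone without TACC3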
# Neddylation inh – blocks human cullin neddylation; P61081+Q13564; TR-FRET cullin neddylation, biochemical; inhibition, % at 25 µM; 360,000 tested, 0.58% active; AID 651699; in the data active = inhibition above about 36%
# Target sequence (P61081 whole entry, looked up): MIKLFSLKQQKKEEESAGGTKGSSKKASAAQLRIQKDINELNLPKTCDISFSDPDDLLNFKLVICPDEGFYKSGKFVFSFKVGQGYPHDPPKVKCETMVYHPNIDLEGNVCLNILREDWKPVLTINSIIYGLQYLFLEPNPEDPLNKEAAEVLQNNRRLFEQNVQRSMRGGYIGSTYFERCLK
# Target sequence (Q13564 whole entry, looked up): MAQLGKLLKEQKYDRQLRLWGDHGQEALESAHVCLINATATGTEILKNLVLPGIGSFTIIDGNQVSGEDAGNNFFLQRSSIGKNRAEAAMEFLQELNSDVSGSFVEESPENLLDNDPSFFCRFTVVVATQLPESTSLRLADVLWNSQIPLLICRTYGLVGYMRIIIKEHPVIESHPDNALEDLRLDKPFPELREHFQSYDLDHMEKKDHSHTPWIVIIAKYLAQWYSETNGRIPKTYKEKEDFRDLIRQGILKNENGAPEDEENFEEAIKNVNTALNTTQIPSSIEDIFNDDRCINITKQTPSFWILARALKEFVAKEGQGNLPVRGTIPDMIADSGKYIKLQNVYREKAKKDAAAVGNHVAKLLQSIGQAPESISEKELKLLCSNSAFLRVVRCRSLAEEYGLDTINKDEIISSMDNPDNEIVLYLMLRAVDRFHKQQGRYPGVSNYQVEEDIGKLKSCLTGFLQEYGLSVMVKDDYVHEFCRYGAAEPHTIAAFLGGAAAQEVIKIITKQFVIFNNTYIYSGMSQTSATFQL
# NadD inh – blocks S. aureus nicotinate mononucleotide adenylyltransferase; purified NadD enzyme, colorimetric absorbance read-out; 360,000 tested, 0.78% active; inhibition, % at 20 µM; in the data active = inhibition above about 26%
# DAGLB inhibitor – diacylglycerol lipase beta (human) inhibition | Q8NCG7 | HEK293T DAGLB membrane lysate, EnzChek fluorogenic substrate | inhibition, % at 5.17 µM | 340,000 tested, 0.059% active | AID 504411; in the data active = inhibition above about 34%;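 note: 0% = enzyme with vehicle and 100% = wells lacking enzyme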
# sPLA2-III inh – Blocks human group III sPLA2 activity | Q9NZ20 | QFRET BODIPY PC-A2 liposome hydrolysis, fluorescence | inhibition, % at 12.2 µM | 370,000 tested, 0.56% active;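 active = inhibition above mean plus 3 SD of compounds lying within the high and low control bounds, cut at about 19% in these data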;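 note: 0% = median of test compound wells and 100% = no enzyme DMSO wells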
# AlphaScreen ctr – counter-screen for ARNT/TACC3 inhibitors: AlphaScreen artifacts; AID 651705; shares compounds with ARNT TACC3 PPI; His-ARNT PASB-GST AlphaScreen artifact counter-screen, luminescence; 1,200 tested, 50% active; AC50, µM (titrated, usually from 68 µM), without a hit: at the top dose activity change, negative = signal decrease;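 active = every separate test run was called active for a drop in luminescence, with AC50 within twice the top valid dose, actives reach about 71 µM in these data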
# The depositor's hits bear a star; . = no result shown; [ ] = remark or other dose.
SMILES,ARNT TACC3 PPI,Neddylation inh,NadD inh,DAGLB inhibitor,sPLA2-III inh,AlphaScreen ctr
Cc1cc(NC(c2cccnc2)c2ccc3cccnc3c2O)no1 (configuration not stated),63.0*,-6.9,4.5,6.6,17.4,10.7µM*
COCC(=O)N(C)C[C@H]1Oc2ncc(-c3ccc(C#N)cc3)cc2C(=O)N([C@@H](C)CO)C[C@H]1C,-2.9,.,.,.,.,.
CC12CCC3C(CCC4CC(O)CCC43C)C1CC(O)C2 (configuration not stated),-1.2,0.7,-1.2,-3.2,-1.1,.
NC(=S)NN=C1CCC2(CCCCC2)CC1,.,-4.5,-3.4,-1.0,13.1,.
O=C(C1CCC1)N1CCCCN2[C@H](CO)[C@@H](c3ccc(-c4cccc(F)c4)cc3)[C@@H]2C1,-0.3,.,.,.,.,.
CC(=O)Nc1cccc(NC(=O)CSc2ccc(-c3ccccn3)nn2)c1,58.0*,0.3,-5.9,-3.2,-0.6,13.9µM*
CCOc1ccc(-c2cnc(N)n2C)cc1,53.8*,8.3,-2.3,4.3,2.7,-17.1%
COc1ccc2nc(-n3c(C)ccc3C)sc2c1,2.5,1.9,4.9,-4.9,-4.8,.
CC(=O)Nc1cccc(NC(=O)CSc2nnc3ccc(-c4ccccn4)nn23)c1,23.1,-8.2,2.1,-0.4,1.8,.
Cc1cc(C)n2c(Nc3ccc4c(c3)OCCO4)c(-c3ccccn3)nc2n1,.,2.4,1.0,.,0.3,.
Oc1ccc(Cl)cc1CNc1cccc2cccnc12,64.5*,-14.7,28.4,4.2,-2.0,-30.7%
C/C(CC(=O)NCc1ccccc1Cl)=N/NC(=O)c1ccccn1,26.2*,4.0,1.7,0.4,-5.5,2.1%
C[C@@H]1CN([C@H](C)CO)C(=O)c2cc(NC(=O)Nc3ccc(F)cc3)ccc2O[C@H]1CN(C)Cc1ccc(C(F)(F)F)cc1,4.1,.,.,.,.,.
C[C@@H]1CCCCO[C@H](CN(C)Cc2ccncc2)[C@H](C)CN([C@H](C)CO)C(=O)c2cc(NC(=O)C3CCCCC3)ccc2O1,61.8*,.,.,.,.,-13.3%[42 µM]
Cc1c(OCc2ccc([N+](=O)[O-])cc2)ccc2c3c(c(=O)oc12)CCC3,-1.0,1.2,15.3,-0.8,6.2,.
c1ccc(Nc2nc(-c3ccccn3)cs2)cc1,65.9*,-12.7,7.0,0.1,2.7,48.5µM*
Cc1noc(C)c1NC(=O)Nc1ccc2c(c1)C(=O)N([C@@H](C)CO)C[C@@H](C)[C@H](CN(C)C(=O)Nc1ccc(C(F)(F)F)cc1)O2,0.9,.,.,.,.,.
Cc1ccc(C)c(-n2c(SCC(N)=O)nnc2-c2ccccn2)c1,57.2*,-1.7,-0.9,-1.8,9.0,-25.8%
Cn1cnc(S(=O)(=O)N2C[C@H](O)COC[C@H]3O[C@@H](CC(=O)NCc4cc(F)cc(F)c4)CC[C@@H]32)c1,-2.5,.,.,.,.,.
Cc1n[nH]c(=O)nc1NCc1ccco1,-2.0,-8.1,-9.1,0.4,1.8,.
CCC(=O)N1[C@H](CO)[C@@H](c2ccc(C3=CCCC3)cc2)[C@H]1CNC(=O)CN(C)C,9.7,.,.,.,.,.
O=C(NCc1ccccn1)c1ccc(CS(=O)(=O)Cc2ccc(Cl)cc2)o1,13.4,-3.5,-2.7,1.7,6.6,.
O=C(CSc1cccc[n+]1[O-])Nc1cc([N+](=O)[O-])ccc1Cl,4.1,-32.8,-9.2,0.5,-2.3,.
C[C@@H]1CN([C@H](C)CO)C(=O)c2cc(NC(=O)Nc3ccc(C(F)(F)F)cc3)ccc2O[C@@H](C)CCCCO[C@H]1CN(C)Cc1ccc2c(c1)OCO2,67.6*,.,.,.,.,53.1µM*
O=C(Nc1sc2c(c1C(=O)NCCCO)CCCC2)c1ccccc1,-2.7,30.4,-5.2,1.8,-2.9,.
SMILES,ARNT TACC3 PPI,Neddylation inh,NadD inh,DAGLB inhibitor,sPLA2-III inh,AlphaScreen ctr
O=C(Oc1c(CN2CCOCC2)cc(Cl)c2cccnc12)c1ccccc1Br,62.8*,-6.1,-7.5,-5.1,12.7,33µM*
COc1ccc2oc(C(=O)OCC(=O)N3CC(C)OC(C)C3)c(C)c2c1 (configuration not stated),-3.4,.,-1.4,0.9,-4.9,.
O=C(c1ccc2snnc2c1)N1CCSCC1,-12.2,-4.0,-3.5,-0.1,-3.2,.
Oc1c(CN2CCOCC2)cc(COCc2ccccc2)c2cccnc12,56.4*,0.5,-6.6,2.5,0.4,3.95µM*
CN1C(=O)c2cc(NS(=O)(=O)c3ccc(F)cc3)ccc2OC[C@@H]2O[C@@H](CC(=O)NCC(F)(F)F)CC[C@@H]21,-6.5,.,.,.,.,.
Oc1c(C(c2ccc(Cl)cc2)N2CCCC2)cc(Cl)c2cccnc12 (configuration not stated),55.2*,23.5,11.6,-6.6,18.2,6.49µM*
C[C@H]1CN([C@@H](C)CO)C(=O)c2cc(NS(=O)(=O)c3ccc(F)cc3)ccc2O[C@@H]1CN(C)Cc1ccc(Cl)c(Cl)c1,1.3,.,.,.,.,.
C/C(CC(=O)Nc1ccc(F)cc1)=N\NC(=O)c1ccccn1,22.1*,-1.2,-4.4,-1.8,-10.8,-7.0%
COc1cc(C2c3sc(=O)[nH]c3SC3C(=O)N(c4ccc(Br)cc4)C(=O)C32)ccc1O (configuration not stated),11.0,-0.9,-3.6,5.8,-27.2,.
CCCC#Cc1cnc2c(c1)C(=O)N([C@H](C)CO)C[C@H](C)[C@H](CN(C)C(=O)Nc1ccc(OC)cc1)O2,1.1,.,.,.,.,.
Cc1ccc(Nc2c(-c3ccccn3)nc3cc(C)ccn23)cc1,62.0*,.,5.9,6.4,2.3,12.7µM*
O=S(=O)(N[C@H]1CC[C@H](CCn2cc(-c3ccccn3)nn2)O[C@H]1CO)c1cccc(Cl)c1,62.8*,.,.,.,.,55.5µM*
CC(=O)Nc1ccc(N=Cc2c(O)c(C(=O)Nc3ccccc3)cc3ccccc23)cc1,.,.,.,.,2.8,.
COc1c(O)cccc1/C=N/NC(=O)Cn1ccnc1C,61.2*,18.1,-1.2,1.4,2.1,-24.5%
CCN(CC)C(=O)[C@H]1C[C@H](CC(=O)NCc2ccc(OC)c(OC)c2)C(=O)N2CCc3c([nH]c4ccc(Cl)cc34)[C@]12C,26.6*,4.0,3.3,1.4,-20.2,-2.7%
Cc1cc(C)c(NC(=O)CSc2nnc(-c3ccccn3)n2N)c(Cl)c1,54.2*,-0.6,4.7,2.2,11.1,-21.2%
CCCCNC(=O)c1cc2nc(-c3ccccc3)cc(C(F)(F)F)n2n1,-7.5,.,-3.0,-2.6,6.5,.
Cc1cc(C)n2nc(-c3ccccc3)cc2n1,15.4,.,1.3,-6.5,0.7,.
Cc1ccoc1C(=O)NCCCNC(=O)c1occc1C,56.2*,1.4,-8.4,-6.4,-1.1,-7.1%
CC(=O)N1CCc2[nH]c3ccc(C)cc3c2C1,35.9*,25.1,0.0,-1.9,-4.8,-1.4%
Clc1nssc1=Nc1ccc(Br)cc1,-6.8,-7.0,15.0,0.6,13.3,.
O=C(NCc1ccco1)C12CN(Cc3ccccc3)CC1C(c1ccc([N+](=O)[O-])cc1)=NO2 (configuration not stated),-0.6,-28.4,7.2,-0.1,-12.6,.
Oc1cc(NCCN2CCOCC2)cc2cccnc12,58.6*,-52.4,3.7,-3.4,-0.9,11.1µM*
